Test results: PubChem BioAssay (NCATS)
Values without a mark were called inactive. Results filed as inconclusive are left out. Entries that show only a call come without a potency. The source made the active and inactive calls. Unless noted, calls follow the shape of the full dose curve.

Key:
[1] = target: Cytochrome P450 1A2 (Homo sapiens) (UniProt P05177); assay: p450-cyp1a2 (AID 410); also: potency is read from the fitted curve at half-maximal effect
Procedure, shortened: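 20nM CYP1A2, 100uM Luciferin-ME (=Km), 100mM KPO4; cpd 10 min RT; +NADPH regen, 60 min RT; stop/detect 20 min; luminescence. Normalized to furafylline 57 uM = full inhibition.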

[2] = target: Mitogen-activated protein kinase 10 (Mus musculus) (UniProt Q61831); assay: JNK3 AlphaScreen Assay (AID 530; active = well fitted curve in either direction with a large enough effect, not every such curve was filed as active;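 also: kinase came from lysate of stimulated human HepG2 cells; signal reports phosphorylation of biotinylated GST-cJun 1-79 at Ser73 with 10 µM ATP; series mostly up to about 57 µM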)
Procedure, shortened: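 Biotinylated GST-cJun(1-79) served as substrate for JNK3 in HepG2 lysates stimulated with IL-1beta and TNF-alpha. ATP was 10 uM final, pH 7.6. Ser73 phosphorylation was quantified by AlphaScreen (680 nm excitation).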

[3] = target: 3',5'-cyclic-AMP phosphodiesterase 4B (Homo sapiens) (UniProt Q07343); assay: qHTS Assay for Inhibitors of PDE-IV (AID 607; active = well fitted activation curve with a large enough effect in the main read-out, with a control signal flat, not every such curve was filed as active)
Procedure, shortened: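 Live HEK293 cells with a modified cyclic nucleotide-gated (CNG) channel report intracellular cAMP via membrane-potential dye fluorescence (ex 535/em 590 nm). Endogenous PDE-IV was targeted. Compounds were tested at up to 22.9 uM final; RO 20-1724 100 uM served as control.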

[4] = target: Cytochrome P450 2C9 (Homo sapiens) (UniProt P11712); assay: qHTS Assay for Inhibitors and Substrates of Cytochrome P450 2C9 (AID 883; active = well fitted curve in the direction sought with a large enough effect; an effect the other way counts as inactive or inconclusive; also: nearly all actives have a fitted effect of over 60% in size; also: potency is read from the fitted curve at half-maximal effect)
Procedure, shortened: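 Human CYP2C9 (10nM) hydroxylated Luciferin-H (100uM, at its KM) to luciferin in 25mM KPO4. Compound was preincubated 10 min at 37C, then NADPH regeneration started a 60 min reaction at 37C. Luminescence was read after detection reagent, normalized to 57uM sulphaphenazole.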

[5] = target: Cytochrome P450 3A4 (Homo sapiens) (UniProt P08684); assay: qHTS Assay for Inhibitors and Substrates of Cytochrome P450 3A4 (AID 884; active = well fitted curve in the direction sought with a large enough effect; an effect the other way counts as inactive or inconclusive; also: potency is read from the fitted curve at half-maximal effect; nearly all actives have a fitted effect of over 50% in size)
Procedure, shortened: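 Luminescent readout of luciferin produced by CYP3A4 (20 nM) dealkylation of Luciferin-PPXE, 25 uM (its KM). NADPH-driven reaction ran 60 min at RT after 10 min compound preincubation; data scaled to 57 uM ketoconazole as 100% inhibition.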

[6] = target: Cytochrome P450 3A4 (Homo sapiens) (UniProt P08684); assay: qHTS Assay for Activators of Cytochrome P450 3A4 (AID 885; active = well fitted curve in the direction sought with a large enough effect; an effect the other way counts as inactive or inconclusive; also: nearly all actives have a fitted effect of over 65% in size)
Procedure, shortened: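 Using 20nM recombinant human CYP3A4 in potassium phosphate (200mM), substrate Luciferin-PPXE at 25uM, luminescent luciferin detection followed a 60-min RT NADPH reaction; data scaled to 57 uM ketoconazole.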

[7] = target: Glucocorticoid receptor (Homo sapiens) (UniProt P04150); assay: GR-EFC Redistribution (AID 451); settings: CHO-K1 GR-EFC translocation, beta-gal luminescence, 2 h; also: potency is read from the fitted curve at half-maximal effect
Procedure, shortened: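 CHO-K1 cells stably expressing nuclear-localized β-gal enzyme acceptor and GR fused C-terminally to the enzyme donor fragment; ligand-driven nuclear translocation restores β-gal by complementation. Compounds titrated up to 46 uM final, 2 h at 37 °C; luminescence read.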

[8] = target: Cytochrome P450 2D6 (Homo sapiens) (UniProt P10635); assay: qHTS Assay for Inhibitors and Substrates of Cytochrome P450 2D6 (AID 891; active = well fitted curve in the direction sought with a large enough effect; an effect the other way counts as inactive or inconclusive; also: nearly all actives have a fitted effect of over 60% in size; also: potency is read from the fitted curve at half-maximal effect)
Procedure, shortened: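 Luminescent read-out of luciferin formed by 5 nM human CYP2D6 demethylating 30 uM Luciferin-ME EGE (Km level) over 60 min at room temperature after NADPH regeneration addition. Data normalized to full inhibition by 1.43 uM quinidine.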

[9] = target: Cytochrome P450 2C19 (Homo sapiens) (UniProt P33261); assay: qHTS Assay for Inhibitors and Substrates of Cytochrome P450 2C19 (AID 899; active = well fitted curve in the direction sought with a large enough effect; an effect the other way counts as inactive or inconclusive; also: nearly all actives have a fitted effect of over 60% in size; also: potency is read from the fitted curve at half-maximal effect)
Procedure, shortened: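 Human CYP2C19 (5nM) with Luciferin-H EGE at 10uM (its KM) in 50mM KPO4 was preincubated with compound for 10 min at 37C. NADPH regeneration started a 60 min 37C reaction. Luciferin was read by luminescence, normalized to 57uM ketoconazole.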

Sequence of Cytochrome P450 3A4 (Homo sapiens) (P08684 whole entry, looked up): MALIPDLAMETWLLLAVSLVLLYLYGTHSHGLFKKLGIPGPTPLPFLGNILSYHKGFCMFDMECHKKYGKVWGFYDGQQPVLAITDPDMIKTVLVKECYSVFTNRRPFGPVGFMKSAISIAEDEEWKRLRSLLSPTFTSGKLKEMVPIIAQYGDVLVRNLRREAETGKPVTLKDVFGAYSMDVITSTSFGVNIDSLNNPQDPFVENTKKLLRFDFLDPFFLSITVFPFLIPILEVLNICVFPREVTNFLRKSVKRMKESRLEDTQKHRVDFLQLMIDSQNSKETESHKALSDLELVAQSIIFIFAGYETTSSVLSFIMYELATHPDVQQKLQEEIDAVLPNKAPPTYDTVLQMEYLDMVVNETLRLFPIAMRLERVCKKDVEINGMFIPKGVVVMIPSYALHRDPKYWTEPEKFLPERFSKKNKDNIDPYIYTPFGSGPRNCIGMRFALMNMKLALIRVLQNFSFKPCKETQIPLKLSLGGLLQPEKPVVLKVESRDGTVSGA
Sequence of Cytochrome P450 1A2 (Homo sapiens) (P05177 whole entry, looked up): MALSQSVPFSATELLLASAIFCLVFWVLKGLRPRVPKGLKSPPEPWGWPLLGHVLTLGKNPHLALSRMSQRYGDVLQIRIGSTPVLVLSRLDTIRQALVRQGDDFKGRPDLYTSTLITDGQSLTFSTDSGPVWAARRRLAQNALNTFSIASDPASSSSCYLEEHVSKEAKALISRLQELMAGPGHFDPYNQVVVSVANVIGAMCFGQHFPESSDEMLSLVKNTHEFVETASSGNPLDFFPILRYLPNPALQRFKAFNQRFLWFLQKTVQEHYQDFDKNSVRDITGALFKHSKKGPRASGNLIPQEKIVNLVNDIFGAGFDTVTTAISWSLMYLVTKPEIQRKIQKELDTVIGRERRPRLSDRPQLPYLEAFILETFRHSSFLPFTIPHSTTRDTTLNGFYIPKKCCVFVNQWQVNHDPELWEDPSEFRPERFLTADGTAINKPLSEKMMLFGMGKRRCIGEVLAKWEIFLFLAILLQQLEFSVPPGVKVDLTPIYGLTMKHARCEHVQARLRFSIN
Sequence of Cytochrome P450 2C9 (Homo sapiens) (P11712 whole entry, looked up): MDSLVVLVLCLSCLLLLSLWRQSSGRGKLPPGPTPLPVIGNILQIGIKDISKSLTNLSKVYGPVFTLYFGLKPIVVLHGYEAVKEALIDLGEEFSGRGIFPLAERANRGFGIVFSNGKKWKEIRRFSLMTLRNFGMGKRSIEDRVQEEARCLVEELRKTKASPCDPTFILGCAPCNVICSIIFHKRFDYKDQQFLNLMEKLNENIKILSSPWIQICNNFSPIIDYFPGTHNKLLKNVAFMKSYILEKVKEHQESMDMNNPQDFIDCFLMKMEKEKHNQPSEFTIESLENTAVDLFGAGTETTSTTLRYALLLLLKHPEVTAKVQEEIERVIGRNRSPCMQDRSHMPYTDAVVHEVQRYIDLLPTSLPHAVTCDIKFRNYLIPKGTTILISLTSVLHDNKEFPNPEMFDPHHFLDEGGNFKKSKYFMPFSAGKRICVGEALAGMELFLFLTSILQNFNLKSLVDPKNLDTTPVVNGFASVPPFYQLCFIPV
Sequence of 3',5'-cyclic-AMP phosphodiesterase 4B (Homo sapiens) (Q07343 whole entry, looked up): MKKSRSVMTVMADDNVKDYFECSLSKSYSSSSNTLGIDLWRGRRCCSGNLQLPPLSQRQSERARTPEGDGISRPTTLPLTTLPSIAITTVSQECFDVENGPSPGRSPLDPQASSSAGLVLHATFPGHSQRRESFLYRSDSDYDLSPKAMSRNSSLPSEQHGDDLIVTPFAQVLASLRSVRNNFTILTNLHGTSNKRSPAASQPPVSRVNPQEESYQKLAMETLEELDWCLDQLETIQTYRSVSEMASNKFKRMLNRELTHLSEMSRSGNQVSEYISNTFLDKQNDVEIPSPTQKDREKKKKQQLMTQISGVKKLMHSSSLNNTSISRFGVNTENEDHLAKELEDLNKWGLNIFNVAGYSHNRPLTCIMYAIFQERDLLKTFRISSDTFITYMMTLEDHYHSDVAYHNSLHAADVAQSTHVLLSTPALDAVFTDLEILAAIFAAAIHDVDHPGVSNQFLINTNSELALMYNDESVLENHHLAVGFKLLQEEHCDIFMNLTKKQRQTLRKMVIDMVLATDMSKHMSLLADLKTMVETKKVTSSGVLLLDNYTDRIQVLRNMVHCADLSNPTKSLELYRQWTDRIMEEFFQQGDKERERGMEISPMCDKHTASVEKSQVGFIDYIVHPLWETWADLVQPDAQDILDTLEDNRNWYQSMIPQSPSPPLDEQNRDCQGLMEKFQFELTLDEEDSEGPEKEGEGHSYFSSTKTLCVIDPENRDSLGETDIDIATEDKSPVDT
Sequence of Cytochrome P450 2D6 (Homo sapiens) (P10635 whole entry, looked up): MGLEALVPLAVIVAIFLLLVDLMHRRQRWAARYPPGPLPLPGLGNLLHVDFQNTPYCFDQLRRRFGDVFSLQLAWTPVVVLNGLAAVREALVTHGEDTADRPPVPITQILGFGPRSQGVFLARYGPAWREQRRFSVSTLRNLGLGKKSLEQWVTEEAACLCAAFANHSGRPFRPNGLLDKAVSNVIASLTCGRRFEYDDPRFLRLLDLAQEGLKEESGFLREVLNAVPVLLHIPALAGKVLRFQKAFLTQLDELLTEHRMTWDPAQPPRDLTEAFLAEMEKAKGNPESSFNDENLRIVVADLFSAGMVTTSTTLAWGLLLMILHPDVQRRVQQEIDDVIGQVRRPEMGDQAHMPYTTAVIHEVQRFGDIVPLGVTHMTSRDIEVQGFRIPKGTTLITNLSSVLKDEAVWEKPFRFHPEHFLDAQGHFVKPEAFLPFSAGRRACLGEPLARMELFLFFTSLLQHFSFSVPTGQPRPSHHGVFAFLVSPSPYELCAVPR
Sequence of Glucocorticoid receptor (Homo sapiens) (P04150 whole entry, looked up, the tested form may be a part): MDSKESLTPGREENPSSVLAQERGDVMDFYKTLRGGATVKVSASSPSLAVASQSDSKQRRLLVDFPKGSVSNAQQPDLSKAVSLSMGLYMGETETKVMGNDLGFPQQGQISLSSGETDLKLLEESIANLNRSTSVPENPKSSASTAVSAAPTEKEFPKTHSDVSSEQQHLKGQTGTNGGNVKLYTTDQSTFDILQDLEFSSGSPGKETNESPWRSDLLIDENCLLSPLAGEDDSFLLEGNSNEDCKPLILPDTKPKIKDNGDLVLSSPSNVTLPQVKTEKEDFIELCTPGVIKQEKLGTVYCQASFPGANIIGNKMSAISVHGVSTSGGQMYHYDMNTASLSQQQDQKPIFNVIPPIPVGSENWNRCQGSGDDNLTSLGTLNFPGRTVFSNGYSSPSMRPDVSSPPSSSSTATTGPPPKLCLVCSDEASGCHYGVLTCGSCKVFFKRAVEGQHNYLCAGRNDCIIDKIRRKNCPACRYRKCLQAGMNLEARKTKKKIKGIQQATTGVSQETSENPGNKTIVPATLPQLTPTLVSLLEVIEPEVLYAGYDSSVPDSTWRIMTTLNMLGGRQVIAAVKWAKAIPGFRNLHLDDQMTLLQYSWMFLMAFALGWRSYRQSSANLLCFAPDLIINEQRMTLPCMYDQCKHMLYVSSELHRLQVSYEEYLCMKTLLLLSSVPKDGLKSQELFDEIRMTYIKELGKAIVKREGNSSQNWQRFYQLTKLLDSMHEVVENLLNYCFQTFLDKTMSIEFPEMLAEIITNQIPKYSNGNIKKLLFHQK
Sequence of Cytochrome P450 2C19 (Homo sapiens) (P33261 whole entry, looked up): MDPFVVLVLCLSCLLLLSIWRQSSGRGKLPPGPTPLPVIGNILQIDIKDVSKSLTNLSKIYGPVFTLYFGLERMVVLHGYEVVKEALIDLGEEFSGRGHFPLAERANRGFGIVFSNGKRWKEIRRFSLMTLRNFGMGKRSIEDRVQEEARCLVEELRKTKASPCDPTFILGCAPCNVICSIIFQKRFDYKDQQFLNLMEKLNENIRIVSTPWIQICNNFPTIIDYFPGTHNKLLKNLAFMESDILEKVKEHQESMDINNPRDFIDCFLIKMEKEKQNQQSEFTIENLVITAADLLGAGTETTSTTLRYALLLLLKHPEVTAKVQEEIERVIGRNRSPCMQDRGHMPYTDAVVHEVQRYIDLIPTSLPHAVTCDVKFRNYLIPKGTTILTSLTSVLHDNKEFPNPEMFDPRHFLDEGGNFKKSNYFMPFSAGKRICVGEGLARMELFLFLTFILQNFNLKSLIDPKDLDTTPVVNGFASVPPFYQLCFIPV

In the case of `COC(=O)[C@@]1(Cc2ccc(F)cc2)[C@H]2c3cc(C(=O)N4CCCC4)n(CCF)c3C[C@H]2CN1C(=O)c1ccccc1`, the Potency [1] is reported as 15.8 µM (active), the Potency [2] is reported as “inactive” and the Potency [3] is reported as “inactive”.

With `COC(=O)[C@@]1(Cc2ccc(F)cc2)[C@H]2c3cc(C(=O)N(C)C)n(CCc4c[nH]c5ccc(OC)cc45)c3C[C@H]2CN1C(=O)c1ccccc1` the Potency [1] was 12.6 µM (active), the Potency [2] was “inactive” and the Potency [3] was “inactive”.

With `COC(=O)[C@@]1(Cc2ccc(F)cc2)[C@H]2c3cc(C(=O)N4CCCC4)n(Cc4cccc5ccccc45)c3C[C@H]2CN1C(=O)c1ccccc1` the Potency [1] was 15.8 µM (active), the Potency [2] was “inactive” and the Potency [3] was “inactive”. For the same molecule, the Potency [4] was 1.58 µM (active), the Potency [5] was 2 µM (active) and the Potency [6] was “inactive”.

For `COC(=O)[C@@]1(Cc2ccc(F)cc2)[C@H]2c3cc(C(=O)N4CCCC4)n(CCCNc4ncc(C(F)(F)F)cc4Cl)c3C[C@H]2CN1C(=O)c1ccccc1`, the Potency [1] was “inactive”, the Potency [2] was “inactive” and the Potency [3] was “inactive”. For the same molecule, the Potency [4] was 3.16 µM (active), the Potency [5] was 2.51 µM (active) and the Potency [6] was “inactive”.

`C[C@@]1(C(NC(=O)c2ccccc2)c2ccc(-c3ccccc3)cc2)C[C@H]1C1CCCCC1` (stereo not given in full) was tested, and the Potency [1] was “inactive”, the Potency [2] was “inactive” and the Potency [3] was “inactive”.

In the case of `C[C@@H](C(=O)Nc1ccc2ccccc2c1)[C@@H]1C[C@@]1(C)[C@@H](NS(=O)(=O)c1ccc(-c2ccccc2)cc1)c1ccccc1`, the Potency [1] is reported as 12.6 µM (active), the Potency [2] is reported as “inactive” and the Potency [3] is reported as “inactive”.

For `CCCC/C=C/C(NC(=O)c1ccc(-c2ccccc2)cc1)c1ccccc1` (stereo not given), the Potency [1] was 15.8 µM (active), the Potency [2] was “inactive” and the Potency [3] was “inactive”.

`CCC#CCOCC(=S)Nc1ccccc1` was tested, and the Potency [1] was 15.8 µM (active), the Potency [2] was “inactive” and the Potency [3] was “inactive”.

In the case of `COc1cc(/C=C\C(=O)N2CCCCC2=O)cc(OC)c1OC`, the Potency [1] is reported as 0.1 µM (active), the Potency [7] is reported as > 46 µM and the Potency [4] is reported as “inactive”. For the same molecule, the Potency [8] was “inactive” and the Potency [9] was “inactive”.

`CCc1c2c(nc3cccc(SC)c13)COC2` was tested, and the Potency [1] was 2.51 µM (active) and the Potency [2] was “inactive”.

For `CCC[C@@H]1C[C@@]1(CCC)C(NC(=O)c1ccc(-c2ccccc2)cc1)c1cccc(Cl)c1` (stereo not given in full), the Potency [1] was “inactive”, the Potency [2] was “inactive” and the Potency [3] was “inactive”.

`NCCC[C@@H](CC(=O)N[C@@H]1CCNC[C@H]1C(=O)N[C@H](CC(=O)N[C@@H](CCC(=O)O)CC(=O)O)Cc1c[nH]c2ccccc12)NC(=O)C[C@H](Cc1c[nH]c2ccccc12)NC(=O)[C@@H]1CNCC[C@H]1N` was tested, and the Potency [1] was “inactive”, the Potency [7] was > 46 µM and the Potency [3] was “inactive”. The Potency [9] was “inactive”.

For `O=C(N[C@@H](c1ccccc1)[C@@H]1C[C@H]1C(=O)O)OCc1ccccc1`, the Potency [1] was 20 µM (active), the Potency [2] was “inactive” and the Potency [3] was “inactive”.

For `CCc1c2c(nc3cccc(OC)c13)OC(CC)C2` (stereo not given), the Potency [1] was 2 µM (active), the Potency [2] was “inactive” and the Potency [3] was “inactive”.

`COC(=O)c1ccc(C#CC(NP(=O)(c2ccccc2)c2ccccc2)c2ccccc2)cc1` (stereo not given) was tested, and the Potency [1] was 20 µM (active) and the Potency [2] was “inactive”.

In the case of `COC(=O)[C@@]1(Cc2ccccc2)[C@H]2c3cc(C(=O)N(C)C)n(CCN4CNCC4=O)c3C[C@H]2CN1C(=O)c1ccccc1`, the Potency [1] is reported as 5.01 µM (active), the Potency [2] is reported as “inactive” and the Potency [3] is reported as “inactive”.

For `COC(=O)[C@@]1(Cc2ccc(F)cc2)[C@H]2c3cc(C(=O)N(C)C)n(C)c3C[C@H]2CN1C(=O)c1ccccc1`, the Potency [1] was 31.6 µM (active), the Potency [2] was “inactive” and the Potency [3] was “inactive”.

With `Clc1ccc(CO[C@@H](Cn2ccnc2)c2ccc(Cl)cc2Cl)cc1` the Potency [1] was 0.1 µM (active), the Potency [7] was > 20.6 µM and the Potency [8] was 0.199 µM (active). The Potency [9] was 0.0631 µM (active).

With `COC(=O)[C@@]1(Cc2ccc(F)cc2)[C@H]2c3cc(C(=O)N4CCCC4)n(CCO)c3C[C@H]2CN1C(=O)c1ccccc1` the Potency [1] was 25.1 µM (active), the Potency [2] was “inactive” and the Potency [3] was “inactive”.

With `NCCC[C@@H](CC(=O)N[C@@H]1CCCC[C@H]1C(=O)N[C@H](CC(=O)N[C@@H](CCC(=O)O)CC(=O)O)Cc1c[nH]c2ccccc12)NC(=O)C[C@H](CO)NC(=O)[C@@H]1CNCC[C@H]1N` the Potency [1] was “inactive”, the Potency [7] was > 46 µM and the Potency [3] was “inactive”. The Potency [9] was “inactive”.

In the case of `CC1=C(C(=O)OCc2ccccc2)C(c2ccccc2)NC(=O)N1CCCCCC(=O)O` (stereo not given), the Potency [1] is reported as 20 µM (active), the Potency [2] is reported as “inactive” and the Potency [3] is reported as “inactive”.

In the case of `CC(Cc1ccccc1)C(=O)NCc1ccccn1` (stereo not given), the Potency [1] is reported as 15.8 µM (active), the Potency [2] is reported as “inactive” and the Potency [3] is reported as “inactive”.

In the case of `COC(=O)[C@@]1(Cc2ccccc2)[C@H]2c3cc(C(=O)N4CCCC4)n(Cc4ccc(C(F)(F)F)nc4)c3C[C@H]2CN1C(=O)c1ccccc1`, the Potency [1] is reported as “inactive”, the Potency [2] is reported as “inactive” and the Potency [3] is reported as “inactive”. The Potency [4] was 5.01 µM (active), the Potency [5] was 3.16 µM (active) and the Potency [6] was “inactive”.

In the case of `C[C@@H](C(=O)Nc1ccc2ccccc2c1)[C@H]1C[C@]1(C)[C@H](NP(=O)(c1ccccc1)c1ccccc1)c1ccccc1`, the Potency [1] is reported as 10 µM (active), the Potency [2] is reported as “inactive” and the Potency [3] is reported as “inactive”. For the same molecule, the Potency [4] was 3.16 µM (active), the Potency [5] was 2 µM (active) and the Potency [6] was “inactive”. The Potency [8] was 0.794 µM (active).

`COC(=O)[C@@H]1C[C@H]1[C@@H](NC(=O)OCc1ccccc1)c1ccccc1` was tested, and the Potency [1] was 0.2 µM (active), the Potency [2] was “inactive” and the Potency [3] was “inactive”. For the same molecule, the Potency [4] was 20 µM (active) and the Potency [9] was 2.51 µM (active).

With `COC(=O)[C@@]1(Cc2ccccc2)[C@H]2c3cc(C(=O)N4CCCC4)n(Cc4ccsc4Br)c3C[C@H]2CN1C(=O)c1ccccc1` the Potency [1] was “inactive”, the Potency [2] was “inactive” and the Potency [3] was “inactive”. The Potency [4] was 2 µM (active), the Potency [5] was 3.98 µM (active) and the Potency [6] was “inactive”.

With `CCCc1cc2c(n1Cc1cc(F)cc(F)c1)C(C)C1CN(C(=O)c3ccccc3)C(C)(C(=O)OC)C21` (stereo not given) the Potency [1] was “inactive”, the Potency [2] was “inactive” and the Potency [3] was “inactive”. The Potency [4] was 6.31 µM (active), the Potency [5] was 3.16 µM (active) and the Potency [6] was “inactive”.
